Reference: PubChem BioAssay AID1159580 (chemical genetic matrix, 2015)
“And” between values parts separate entries of the source, which are not always exact repeats. Identical values can stand only once. Among all 5,500 compounds or so, about 2,000 (36%) were called active. Roughly 18% stayed inconclusive and do not appear here. Cut-off read from the data, not from the text of the source: active = normalized growth mostly below about 0.91 (no sharp cut-off); inconclusive = no clear call, values can overlap the other calls; inactive = mostly above about 0.92. This is one part of the list.

Experiment: chemical genetic growth profiling, strain panel (AID 1159580);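 note: tested at 20 µM; growth read once vehicle control cultures reached saturation at 30 °C; 1 = growth at the plate median or of vehicle wells; lower values mean less growth of the strain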
Settings: S. cerevisiae deletion strains, growth OD

Measured: normalized growth

COc1ccc2[nH]cc(CCNC(C)=O)c2c1
inactive: locus YAL013W, strain DEP1, active compounds read low 1.01 | locus YAL021C, strain ccr4, active compounds read low 0.977 | locus YAL026C, strain drs2, active compounds read low 0.983 | locus YAL030W, strain snc1, active compounds read low 0.984 | locus YAL040C, strain CLN3, active compounds read low 0.996 | locus YBL061C, strain skt5, active compounds read low 0.969 | locus YBR009C, strain hhf1, active compounds read low 0.983 | locus YBR021W, strain FUR4, active compounds read low 1.01 | locus YBR023C, strain chs3, active compounds read low 0.979 | locus YBR171W, strain sec66, active compounds read low 0.966 | locus YBR229C, strain ROT2, active compounds read low 1.02 | locus YBR231C, strain swc5, active compounds read low 0.971 | locus YBR279W, strain paf1, active compounds read low 0.978 | locus YCL011C, strain gbp2, active compounds read low 0.979 | locus YCL016C, strain dcc1, active compounds read low 0.972 | locus YCL029C, strain bik1, active compounds read low 1.02 | locus YCL061C, strain MRC1 (second series), active compounds read low 1.01 | locus YCL061C, strain MRC1, active compounds read low 0.984 | locus YCL069W, strain vba3, active compounds read low 0.977 | locus YCR088W, strain abp1, active compounds read low 0.968 | locus YDL005C, strain med2, active compounds read low 0.959 | locus YDL035C, strain GPR1, active compounds read low 1.01 | locus YDL040C, strain nat1, active compounds read low 0.971 | locus YDL074C, strain BRE1, active compounds read low 1.02 | locus YDL101C, strain DUN1, active compounds read low 1.01 | locus YDL134C, strain PPH21, active compounds read low 1.01 | locus YDL185W, strain tfp1, active compounds read low 1.03 | locus YDL192W, strain arf1, active compounds read low 1.03 | locus YDR001C, strain nth1, active compounds read low 0.973 | locus YDR069C, strain doa4, active compounds read low 0.958 | locus YDR101C, strain arx1, active compounds read low 1.02 | locus YDR137W, strain rgp1, active compounds read low 0.992 | locus YDR150W, strain NUM1, active compounds read low 1 and 1.01 | locus YDR159W, strain sac3, active compounds read low 0.943 | locus YDR162C, strain NBP2, active compounds read low 1.02 | locus YDR195W, strain ref2 0.959 | locus YDR297W, strain sur2, active compounds read low 0.967 | locus YDR318W, strain mcm21, active compounds read low 1.02 | locus YDR334W, strain swr1, active compounds read low 0.969 | locus YDR335W, strain msn5, active compounds read low 0.977 | locus YDR363W, strain ESC2, active compounds read low 0.996 | locus YDR388W, active compounds read low 1.02 | locus YDR392W, strain spt3, active compounds read low 0.958 | locus YDR502C, strain sam2, active compounds read low 1.03 | locus YEL003W, strain gim4, active compounds read low 0.974 | locus YEL037C, strain rad23, active compounds read low 0.966 | locus YEL061C, strain CIN8 (second series), active compounds read low 0.972 | locus YEL061C, strain CIN8, active compounds read low 1 | locus YER002W, strain NOP16, active compounds read low 0.999 | locus YER015W, strain faa2, active compounds read low 0.981 | locus YER016W, strain bim1, active compounds read low 0.975 | locus YER110C, active compounds read low 1.02 | locus YER111C, strain swi4, active compounds read low 0.976 | locus YER155C, strain BEM2 (second series), active compounds read low 0.971 | locus YER155C, strain BEM2, active compounds read low 0.998 | locus YER167W, strain BCK2, active compounds read low 1.01 | locus YFR010W, strain ubp6, active compounds read low 0.955 | locus YGL078C, strain dbp3, active compounds read low 1.02 | locus YGL086W, strain mad1, active compounds read low 1.02 | locus YGL167C, strain pmr1, active compounds read low 0.96 | locus YGL173C, strain kem1, active compounds read low 0.955 | locus YGL227W, strain vid30, active compounds read low 0.962 | locus YGL240W, strain doc1, active compounds read low 0.963 | locus YGL248W, strain PDE1, active compounds read low 1.01 | locus YGL253W, strain hxk2, active compounds read low 0.983 | locus YGR078C, strain PAC10, active compounds read low 1.02 and 1.01 | locus YGR135W, strain pre9, active compounds read low 1.03 | locus YGR229C, strain SMI1, active compounds read low 1.01 | locus YGR252W, strain gcn5, active compounds read low 1.05 | locus YHR013C, strain ard1, active compounds read low 0.968 | locus YHR027C, strain rpn1, active compounds read low 0.994 | locus YHR030C, strain SLT2, active compounds read low 0.998 and 0.997 | locus YHR079C, strain IRE1 (second series), active compounds read low 1.02 | locus YHR079C, strain IRE1, active compounds read low 0.998 | locus YHR094C, strain hxt1, active compounds read low 1.02 | locus YHR129C, strain ARP1, active compounds read low 1 | locus YHR142W, strain chs7, active compounds read low 0.964 | locus YHR200W, strain rpn10, active compounds read low 1.03 | locus YIL066C, strain RNR3, active compounds read low 1.01 | locus YIL073C, strain SPO22, active compounds read low 1.08 | locus YIL125W, strain kgd1, active compounds read low 1.03 | locus YIR030C, strain dcg1, active compounds read low 1.03 | locus YJL092W, strain hpr5, active compounds read low 0.974 | locus YJL095W, strain BCK1 (second series), active compounds read low 0.971 | locus YJL095W, strain BCK1, active compounds read low 1.02 | locus YJL115W, strain asf1, active compounds read low 0.969 | locus YJL129C, strain trk1, active compounds read low 0.967 | locus YJL134W, strain LCB3, active compounds read low 1 | locus YJL154C, strain vps35, active compounds read low 0.957 | locus YJL164C, strain tpk1, active compounds read low 0.986 | locus YJL166W, strain qcr8, active compounds read low 0.979 | locus YJL168C, strain set2, active compounds read low 1.03 | locus YJL187C, strain SWE1 (second series), active compounds read low 1.01 | locus YJL187C, strain SWE1, active compounds read low 0.979 | locus YJR043C, strain POL32, active compounds read low 0.994 | locus YJR066W, strain TOR1, active compounds read low 0.941
